Screening data as filed in PubChem BioAssay.
This is a sample that favours compounds with a hit; in the whole collection about 19% have one here.
DT40 TDP1 CPT = DT40-hTDP1 cell growth loss with CPT; Potency, µM (series often up to 46.2 µM), without a hit: top-dose activity change, negative = growth inhibition, hits mostly inhibitors; chicken DT40 Tdp1-/-;hTDP1 cells + 20 nM CPT, ATP luminescence, 48 h; AID 686979; 420,000 compounds, 12% hits; also: potency is read from the fitted curve at half-maximal effect; nearly all actives have a fitted effect of over 55% in size
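Cell growth measured by CellTiter-Glo luminescence after a minimum 48 h, 37 C compound exposure with 20 nM CPT in Tdp1-knockout DT40 cells stably expressing hTDP1, seeded 400/well; qHTS titration format.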
ELG1 repair inh = inhibitors of ELG1-dependent DNA repair in HEK293T cells | HEK293T ELG1-luciferase reporter, luminescence, 16 h; DNA damage induced by 5-fluorouridine | Potency, µM (titrated, usually from 46.1 µM), without a hit: top-dose activity change, negative = inhibition, hits mostly inhibitors | 330,000 compounds, 2.3% hits | AID 504467; also: potency is read from the fitted curve at half-maximal effect; nearly all actives have a fitted effect of over 55% in size
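Step one: seed 2,000 cells per well. Step two: pin-transfer compound or DMSO alongside 5-fluorouridine. Step three: incubate 16 hr, 37 °C, 5% CO2. Step four: add ONE-Glo, wait 30 min, read luminescence.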
IL-1B inflam inh = blocks inflammasome-driven IL-1 beta release | THP-1 LPS/ATP IL-1B secretion, AlphaLISA, 16 h; stronger effect = lower value | activity change, % at 57.5 µM | 360,000 compounds, 4.7% hits | AID 743279; in the data active = activity change below about -50%; inconclusive = mostly about -30% to -49%
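Secreted IL-1B measured by AlphaLISA bead assay after 16 h compound exposure of THP-1 cells; compounds (final up to 57.5 uM) added 1 h before LPS (250 ng/mL) and ATP (1.25 mM) stimulation; lower signal means less secretion.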
Giardia killer = kills Giardia lamblia; activity change, % at 7.66 µM, hits read low; Giardia lamblia trophozoite viability; 340,000 compounds, 0.15% hits; AID 540267; in the data active = activity change below about -80%; inconclusive = between about -30% and that limit;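 also: parasites exposed to compound for two days anaerobically before the ATP read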
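Media and compound were dispensed first, then trophozoites at 100 cells/well; plates sat 48 hrs at 37 deg C without oxygen before ATP luminescence reagent was added and read after 15-30 min at room temperature.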
TDP1 block = inhibitors of human tyrosyl-DNA phosphodiesterase TDP1; Q9NUW8; recombinant TDP1, AlphaScreen DNA substrate cleavage; Potency, µM (doses to about 130 µM), without a hit: top-dose activity change, negative = inhibition, usual class: inhibitors; 350,000 compounds, 0.28% hits; also: potency is read from the fitted curve at half-maximal effect; nearly all actives have a fitted effect of over 40% in size
Target sequence (Q9NUW8 whole entry, looked up): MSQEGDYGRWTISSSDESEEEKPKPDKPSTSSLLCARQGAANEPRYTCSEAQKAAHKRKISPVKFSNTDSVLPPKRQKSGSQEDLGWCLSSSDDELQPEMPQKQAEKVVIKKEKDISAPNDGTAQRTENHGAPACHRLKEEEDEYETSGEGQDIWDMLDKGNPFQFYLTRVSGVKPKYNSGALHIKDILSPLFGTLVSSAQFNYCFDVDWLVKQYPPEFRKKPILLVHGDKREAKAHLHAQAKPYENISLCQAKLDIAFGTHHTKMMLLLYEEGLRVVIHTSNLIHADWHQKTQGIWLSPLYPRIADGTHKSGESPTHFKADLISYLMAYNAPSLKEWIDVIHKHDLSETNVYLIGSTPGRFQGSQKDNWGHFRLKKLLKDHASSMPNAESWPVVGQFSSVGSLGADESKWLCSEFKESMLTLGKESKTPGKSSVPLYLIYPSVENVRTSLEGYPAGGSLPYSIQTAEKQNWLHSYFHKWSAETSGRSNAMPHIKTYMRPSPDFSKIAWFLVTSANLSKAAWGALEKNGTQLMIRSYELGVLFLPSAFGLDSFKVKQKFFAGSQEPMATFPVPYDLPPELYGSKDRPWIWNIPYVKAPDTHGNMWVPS
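Here, a 5' biotin and 3' phosphotyrosine-FITC DNA oligonucleotide reports Tdp1 activity: intact substrate bridges AlphaScreen beads, while cleavage leaves a 3' phosphate and drops signal. All incubations at room temperature.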
DT40 TDP1 no CPT = qHTS for Inhibitors of human tyrosyl-DNA phosphodiesterase 1 (TDP1): qHTS in cells in absence of CPT; DT40 Tdp1-/- hTDP1 cells, no CPT, ATP luminescence, 48 h; Potency, µM (titrated, usually from 46.2 µM), for inactives: at the highest dose activity change, negative = growth inhibition, hits mostly inhibitors; 420,000 compounds, 15% hits; also: potency is read from the fitted curve at half-maximal effect; nearly all actives have a fitted effect of over 55% in size
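Camptothecin absent (DMSO only). Human TDP1-complemented DT40 knockout cells, 400 cells/well, 37 °C for minimum 48 hr; ATP measured via CellTiter-Glo, 30 min dark incubation, luminescence.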
The depositor's hits bear a star; i = inactive; ? = inconclusive; / = not tested or not shown; [ ] = remark or other dose. Unless noted, calls follow the shape of the dose curve; as a rule, active = well fitted curve in the direction sought with a large enough effect; inconclusive = small, poorly fitted or top-dose-only effect, or another doubt; inactive = no such curve, though single readings can be large; an effect the other way counts as inactive or inconclusive. % is scaled to controls: 0 for no effect and ±100 for the full control effect.

SMILES | DT40 TDP1 CPT | ELG1 repair inh | IL-1B inflam inh | Giardia killer | TDP1 block | DT40 TDP1 no CPT
CC(C)(C)c1ccc(-n2ncc3c2CCCC3NC(=O)CCN2CCCO2)cc1 (stereo not given) | 23.1µM* | -0.4% | 38.4 | -18.9 | 5.5% | ?
Cc1ccccc1-c1nc2c(=O)n(C)c(=O)nc-2n(C)n1 | 0.708µM* | / | / | -86.5* | 2.3% | 0.631µM*
COC(=O)CC1Oc2ccc(Cl)cc2-n2cc(-c3ccccc3)nc21 (stereo not given) | 20.6µM* | / | / | / | -0.6% | 13µM*
CCCn1c(=N)n(CC(O)COc2ccc(C)cc2)c2ccccc21 (stereo not given) | 4.61µM* | ? | / | -18.4 | 5.5% | 5.17µM*
S=C(Nc1ccc(Nc2ccccc2)cc1)NC1CCCCCC1 | 23.1µM* | ? | -79.0* | 22.2 | 8.1% | 16.4µM*
NNC(=S)Nc1ccc(S(=O)(=O)N2CCOCC2)cc1 | -6.8% | 0.7% | 10.1 | 23.1 | 8.2% | 15.4%
COc1cc(NC(=S)NC(=O)c2c(OC)cccc2OC)ccc1NC(=O)c1cccs1 | 10.3µM* | ? | 17.4 | 2.7 | 5.9% | 9.2µM*
CCOc1ccc(S(=O)(=O)Nc2cc(OC)ccc2OC)cc1 | 0.366µM* | 19.9% | -3.6 | 1.5 | 6.5% | 0.326µM*
CCOc1ccc(NC(=O)c2cc(C)nc3c2c(C)nn3-c2ccc(C)cc2)cc1 | ? | / | / | / | 3.2% | -25.8%
CC(C)CC(=O)Nc1nnc(SCC(=O)NCC2CCCO2)s1 (stereo not given) | 3.9% | -12.7% | i | -7.7 | 4.7%[56.1 µM] | -16.7%
NNc1nnc(-c2ccccc2)c(-c2ccccc2)n1 | 13µM* | ? | 7.6 | -8.6 | 5.3% | 16.4µM*
COCC(C)n1c(SCC(=O)Nc2cccnc2Cl)nc2ccccc2c1=O (stereo not given) | 3.5% | / | -15.1 | / | / | ?
NCc1oc(-c2ccccc2)cc1C(=O)O | 0.1% | ? | 3.1 | 6.8 | 2.6% | 13.5%
CSc1ncc(Cl)c(C(=O)Nc2ccc(NC(C)=O)cc2)n1 | 2.7% | -2.8% | -17.5 | 3.7 | -2.5% | -18.8%
COc1ccc(-c2csc(Nc3ccccc3)[n+]2Cc2ccccc2)cc1 | ? | -11.1% | -26.9 | -22.9 | 5.3% | 14.6µM*
COc1ccc(NC(=O)C2(C)CCN2Cc2cccc(OC)c2OC)cc1OC (stereo not given) | ? | / | 0.0 | / | / | 16.4µM*
O=C1N/C(=N/N=C/c2ccccc2O)SC1Cc1ccc(F)cc1 (stereo not given) | 0.184µM* | ? | 131.7 | 1.6 | ? | 0.0291µM*
O=C(CCCc1ccccc1)c1ccccc1 | -3.7% | ? | -18.5 | -11.6 | 35.5µM* | 11.2%
Cc1cc(Cl)ccc1OCCCC(=O)N/N=C/c1cccc([N+](=O)[O-])c1 | 14.6µM* | -4.1% | -1.5 | -18.2 | -1.1% | ?
CCN1CCN(Cc2ccc(NC(=O)c3ccc(C)c(NC(=O)c4ccno4)c3)cc2C(F)(F)F)CC1 | 13µM* | 5.8% | -65.1* | -0.7 | 3.5% | 6.51µM*
CC(=O)Nc1cc(-c2ccccc2Cl)cn2c(-c3ccc(S(C)(=O)=O)cc3)cnc12 | ? | / | -50.4* | / | / | ?
CC(C)[C@H](N)C(=O)N[C@@H](CCC(N)=O)C(=O)NCC(=O)N[C@@H](CCC(=O)O)C(=O)N[C@@H](CCC(=O)O)C(=O)N[C@@H](CO)C(=O)N[C@@H](CC(N)=O)C(=O)N[C@@H](CC(=O)O)C(=O)N[C@@H](CCCCN)C(=O)O | / | / | / | / | 9.5% | /
CN(C)c1ccnc(Nc2ccccc2)c1C#N | -8.8% | 2.2% | 9.1 | 21.7 | / | -7.6%
O=C(NC(=S)Nc1ccc(N2CCOCC2)cc1)c1ccc(Cl)cc1 | -14.1% | 3.5% | 14.8 | 8.1 | 3.4% | -8.6%
O=C(Nc1nncs1)C1CC(=O)N(C2CCCC2)C1 (stereo not given) | 10.8% | 3.1% | 28.3 | 2.9 | 0.6% | 13.3%
SMILES | DT40 TDP1 CPT | ELG1 repair inh | IL-1B inflam inh | Giardia killer | TDP1 block | DT40 TDP1 no CPT
C=CCn1c(SCc2ccccc2Cl)nnc1-c1sc2nc(C)cc(C)c2c1N | ? | 20.6µM* | -11.9 | -8.1 | 1.4% | 23.1µM*
CC(OC(=O)c1ccccn1)C(=O)Nc1ccc(C(F)(F)F)cc1 (stereo not given) | -25.7% | 5.3% | 10.5 | -7.7 | -0.5% | -9.1%
CC(NC(=O)COC(=O)CCc1ccccc1)c1ccccc1 (stereo not given) | 4.9% | ? | 0.3 | 10.9 | 5.5% | 1.0%
CCCn1c(=N)n(CC(O)c2ccco2)c2ccccc21 (stereo not given) | ? | -4.0% | -20.5 | -5.1 | 2.1% | ?
c1ccc(Cn2nnc3c(N4CCc5ccccc54)ncnc32)cc1 | -8.3% | ? | 38.7 | 4.8 | 2.4% | -0.3%
O=S(=O)(c1ccc(NC(=S)NCCC(c2ccccc2)c2ccccc2)cc1)N1CCOCC1 | 20.6µM* | 18.4µM* | -15.5 | 8.3 | 8.5% | 23.1µM*
Cc1ccc(S(=O)(=O)N(C)C[C@H]2OCCCC[C@H](C)Oc3ccc(NC(=O)Nc4cccc5ccccc45)cc3C(=O)N([C@@H](C)CO)C[C@H]2C)cc1 | -5.7% | / | 4.2 | / | / | ?
COc1ccccc1OCC(O)Cn1c(=N)n(Cc2ccccc2)c2ccccc21 (stereo not given) | 20.6µM* | ? | -72.9* | 3.1 | 8.2% | 8.2µM*
O=C(Nc1ccncc1)C1CCCN(S(=O)(=O)c2cccc3cccnc23)C1 (stereo not given) | 1.84µM* | ? | 33.1 | -7.6 | -5.4% | 1.64µM*
O=C(NN1CCOCC1)c1ccc(S(=O)(=O)N2CCCCC2)cc1 | -6.5% | -24.1% | -2.6 | -10.0 | -2.5% | -5.5%
CC(=O)OC1CC2C(C)(C)C(O)CC(O)[C@@]2(C)C2CC[C@@]3(C)C(=CC(=O)OC3c3ccoc3)[C@]12C (stereo not given in full) | ? | / | / | / | -7.7% | ?
C/C(=N\NC(=S)NC1CCCCC1)c1ccc(OC(F)F)cc1OC(F)F | 25.9µM* | -14.0% | ? | -1.5 | / | 25.9µM*
O=C(C1=C[C@@H](c2csc3ccccc23)C[C@@H](OCc2ccc(CO)cc2)O1)N1CCN(Cc2ccc3c(c2)OCO3)CC1 | ? | 9.2µM* | ? | -2.7 | 1.3% | ?
CC(C)(C)OC(=O)NCCCC[C@H](NC(=O)c1[nH]cnc1C(=O)N[C@@H](Cc1ccccc1)C(=O)OCc1ccccc1)C(=O)OC(C)(C)C | ? | -5.4% | -7.4 | -18.7 | 0.8% | ?
CN1C[C@@H]2[C@@H]3C(=O)N(C)C(=O)[C@@H]3[C@](C)(C1=O)N2C(=O)c1ccc(C(C)(C)C)cc1 | -10.8% | / | 0.0 | -19.5 | / | -15.1%
